Measured values as given in PubChem BioAssay (EPA / NIEHS).
Records with an inconclusive call do not appear. The source made the active and inactive calls. The calls were made as follows: active = hit-call score of the fitted dose curve at least 0.9, where 1 is the maximum; inconclusive = response in the unintended direction; inactive = score below 0.9.

target: human Vitamin D Receptor (VDR), VDR (gene 7421) (UniProt P11473); test: ATG_VDR_TRANS: Attagene TRANS-FACTORIAL HepG2 Assay for human Vitamin D Receptor (VDR) (AID 2283022)
Description: ATG_TRANS is a cell-based, multiplexed-readout assay that uses HepG2, a human liver cell line, with measurements taken at 24 hours after chemical dosing in a 24-well plate.ATG_VDR_TRANS is one of 30 assay component(s) measured or calculated from the ATG_TRANS assay. It is designed to make measurements of mRNA induction, a form of inducible reporter, as detected with fluorescence intensity signals by Reverse transcription polymerase chain reaction (RT-PCR) and Capillary electrophoresis technology.Data from the assay component ATG_VDR_TRANS was analyzed into 1 assay endpoint. This assay endpoint, ATG_VDR_TRANS, was analyzed in the positive analysis fitting direction relative to DMSO as the negative control and baseline of activity. Using a type of inducible reporter, measures of mRNA for gain-of-signal activity can be used to understand the reporter gene at the transcription factor-level as they relate to the gene VDR. Furthermore, this assay endpoint can be referred to as a primary readout, because this assay has produced multiple assay endpoints where this one serves a reporter gene function. To generalize the intended target to other relatable targets, this assay endpoint is annotated to the nuclear receptor intended target family, where the subfamily is non-steroidal.
Human liver HepG2 cells are transiently transfected with multiple reporter transcription units (MRTUs) in 6-well plates using FuGene 6 reagent (Roche; 3 ml FuGene/1 mg DNA). The MRTU constructs are regulated by a cis-regulating element (promoter). […] A major difference between the CIS and TRANS system is that in CIS activities of endogenous TFs are measured, whereas the TRANS assay evaluates changes in activities of exogenous, chimeric NR-Gal4 proteins. […] At the end of 24 hour incubation, total RNA was isolated using TriZol reagent (Invitrogen). The isolated RNA is then reverse-transcribed using oligo(dT) primer and Mo-MLV reverse transcriptase (Invitrogen) with DNAse I (Ambion) treatment for 30 min. The one-tenth of the produced cDNA was amplified by PCR using Taq DNA polymerase (Invitrogen) and two reporter sequence-specific primers. The PCR products were fluorescently labeled by primer extension with 6-arboxyfluorescein (6-FAM) 5'-labeled reporter sequence-specific primer (2 min at 95 C, 20 s at 68 C and 10 min at 72 C) and these products were digested with 5U of HpaI (New England Biolabs) for 2h at 37 C. The fragments were purified using Qiaquick PCR columns (Qiagen), analyzed on an ABI 3130xL genetic analyzer (Applied Biosystems) with peak positions identified by using a set of X-rhodamine (ROX)-labeled MapMarker1000 molecular weight standards (BioVentures). The raw capillary electrophoresis data was processed using Attagraph software (Attagene).

Sequence of human Vitamin D Receptor (VDR), VDR (gene 7421) (P11473 whole entry, looked up): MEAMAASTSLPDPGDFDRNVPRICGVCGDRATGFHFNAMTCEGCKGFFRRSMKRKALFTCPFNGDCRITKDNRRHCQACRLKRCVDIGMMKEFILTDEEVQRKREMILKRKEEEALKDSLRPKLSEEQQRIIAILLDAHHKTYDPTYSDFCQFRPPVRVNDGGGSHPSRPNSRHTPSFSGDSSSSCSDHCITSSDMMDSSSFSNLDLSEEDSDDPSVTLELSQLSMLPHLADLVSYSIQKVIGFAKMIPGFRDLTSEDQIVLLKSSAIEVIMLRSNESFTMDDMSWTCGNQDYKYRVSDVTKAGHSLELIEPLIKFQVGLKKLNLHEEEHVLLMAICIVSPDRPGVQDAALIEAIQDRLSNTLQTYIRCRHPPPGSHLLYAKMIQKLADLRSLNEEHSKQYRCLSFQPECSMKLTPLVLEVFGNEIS

outcome, inactive:
CCCCCCCCCCCCCCCC(=O)OC[C@H](O)[C@H]1OC(=O)C(O)=C1O
C/C=C(\C)C(=O)OCc1ccccc1
Cc1ccc(C(=O)c2cc(O)c(O)c([N+](=O)[O-])c2)cc1
CC(=O)c1c(C)cc(C(C)(C)C)cc1C
C=C(C)[C@@H]1CCC2=CC(=O)C[C@@H](C)[C@]2(C)C1
CN(C)c1ccc(O)c2c1C[C@H]1C[C@H]3[C@H](N(C)C)C(=O)C(C(N)=O)=C(O)[C@@]3(O)C(=O)C1=C2O
CCCc1c(OCCCOc2ccc(OCC(=O)O)cc2)ccc(C(C)=O)c1O
COc1cc(C(C)(C)C)c(O)c(C(C)(C)C)c1
CC(=O)OCCC(C)CC(C)(C)C (stereo not given)
Nc1cc([N+](=O)[O-])ccc1O
C=CCOc1nc(OCC=C)nc(OCC=C)n1
Cc1c(Cl)c(=O)oc2cc(O)ccc12
COc1ccc(O)cc1
CCCCCCCCCOC(C)=O
C=CCOC(=O)CCC1CCCCC1
CC(C)c1ccc(C(C)C)cc1
C=C(C)C(=O)O
CCCCCCCCCCCCCCCC(=O)O
CC(CCO)CCc1ccccc1 (stereo not given)
O=C(O)c1cccc(C(F)(F)F)c1
CCCCc1ccc(N)cc1
COC(C(=O)O)c1ccccc1 (stereo not given)
CC(C)=CCC[C@H](C)CC=O
Nc1nc2ccc([N+](=O)[O-])cc2s1
CC1(C)CCC(C)(C)c2cc(C(=O)Nc3ccc(C(=O)O)cc3)ccc21
N#Cc1ccccc1
O=S(=O)(O)c1ccc(O)c2ncccc12
CCN(CC)CCOC(=O)c1ccc(N)cc1
C=C(C)C(=O)Nc1ccc(Cl)c(Cl)c1
Nc1cc(Cl)c(O)c(Cl)c1
c1ccc2sc(SN(C3CCCCC3)C3CCCCC3)nc2c1
O=C(OCc1ccccc1)C(=O)OCc1ccccc1
O=C1O[C@@H]2[C@@H](O)[C@H](O)O[C@@H]2[C@H]1O
O=Nc1ccc(Nc2ccccc2)cc1
Cc1ncc([N+](=O)[O-])n1C
CCCCOCCOCCOCCOCCO
CC(C)CCCCCCCOC(=O)c1ccc(C(=O)OCCCCCCCC(C)C)c(C(=O)OCCCCCCCC(C)C)c1
CC(=O)OCC=Cc1ccccc1
C=COCCOCCOCCOC=C
COc1cc2ncnc(Nc3cccc(Cl)c3)c2cc1OC
